High-throughput results as filed in PubChem.
The list is not random: actives were taken first. Their share in the collection is about 1.6%.
PERK inh: human PERK inhibition, primary cell-based screen; CHO PERK-DD fusion, SEAP luminescence translation reporter; inhibition, % at 5.6 µM; 0.17% of 220,000 active; AID 1416;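 active means inhibition above the mean inhibition of all tested compounds plus 3 SD, set separately per screening campaign, cut at about 2.9% in these data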;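 further: PERK kinase domain activated by AP20187 dimerizer at 100 nM; 0% = DMSO with dimerizer and 100% = rapamycin at 8.4 µM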
NALP1 yeast inh: blocks the NALP1 inflammasome reconstituted in yeast; 0.61% of 280,000 active; S. cerevisiae NALP1/ASC/caspase-1 growth, X-gal OD620, 72 h; inhibition, % at 10 µM; in the data active means inhibition mostly above about 24%, no sharp cut-off; inactive means mostly below about 32%
NALP3 yeast inh: inhibitors of NALP3 inflammasome in yeast | Yeast reconstituted NLRP3/ASC/caspase-1, beta-gal luminescence, 24 h | inhibition, % at 10 µM | 0.39% of 330,000 active;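 active means inhibition of 50% or more; inactive means inhibition below 50%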;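 further: plate controls were induced DMSO wells for no effect and uninduced yeast grown without galactose for full effect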
Rce1 inhib: inhibitors of yeast Ras-converting enzyme; calls only; 0.27% of 290,000 active; yeast membranes, quenched prenylated peptide cleavage fluorescence; AID 2563; Q03530;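 active means fall in fluorescence gain of 50% or more versus controls, with final raw signal at or below 3038400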;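 further: plate controls were neutral control wells for no effect and wells lacking membranes for full effect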
V-ATPase pHluor: regulators of yeast V-ATPase proton transport | S. cerevisiae, pHLuorin cytosolic pH fluorescence | response, % at 10 µM | 0.37% of 350,000 active | AID 504577; in the data active means response mostly above about 7.3%, no sharp cut-off; inactive means mostly below about 5.4%; further: actives read high
Yeast superoxide: caloric restriction mimetics inhibiting age-related superoxide in yeast. 0.18% of 330,000 active. S. cerevisiae aged cells, superoxide DHE fluorescence; hits give low values. superoxide response (% of plate mean), % at 10 µM;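 active means superoxide response under a set limit, about three screen SD below normal, cut at about 65% in these data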;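 further: yeast aged for seven days with compound at 30 °C before DHE staining; 100% = average MFI of all compound-treated wells on the plate with controls excluded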
CR mimetic CP: confirmation of caloric restriction mimetics inhibiting yeast age-related superoxide. shares compounds with Yeast superoxide. superoxide response (% of plate), % at 10 µM. 1% of 850 active. S. cerevisiae aging, superoxide DHE fluorescence; hits give low values. AID 434994;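 active means superoxide signal below 65% of the plate average of sample wells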;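 further: cells aged with compound for 7 days at 30 degrees C before staining; 100% equals mean DHE fluorescence of all compound wells on the plate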
DHE fluor count: DHE fluorescence interference, counter-screen artifact | fluorescence response, % at 10 µM | shares compounds with Yeast superoxide | S. cerevisiae BY4741, flow cytometry; hits give low values | 850 tested, under 10 active;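 active means fluorescence response below 15%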;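 further: percent of the mean fluorescence averaged over all compound wells on the plate; lower means stronger quenching of DHE signal or ROS scavenging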
* hit, by the source's call; i = inactive; . = no result shown.

SMILES | PERK inh | NALP1 yeast inh | NALP3 yeast inh | Rce1 inhib | V-ATPase pHluor | Yeast superoxide | CR mimetic CP | DHE fluor count
CCCCc1cc2c(c(NC(C)=O)n1)c(=O)oc1ccccc12 | 0 | 9 | 9 | i | . | 104 | . | .
COc1cccc(C(=O)O/N=C(\N)c2ccc(C)cc2)c1 | . | 19 | 35 | i | -4 | 112 | . | .
CCCNC(=O)C[C@H]1C[C@H]2c3cc(NC(=O)Nc4ccc(F)cc4)ccc3O[C@H]2[C@@H](CO)O1 | . | . | . | . | 1 | . | . | .
CN(C)c1ccc(NC(=O)c2cccc(C(=O)Nc3ccc(N(C)C)cc3)n2)cc1 | -1 | 26 | 17 | i | -3 | 65* | 113 | 100
CCOC(=O)c1ccc(NC(=O)c2nc(S(=O)(=O)Cc3ccccc3)ncc2Cl)cc1 | . | 10 | 2 | i | -1 | 94 | . | .
Cc1ccc(C)c(NC(=O)CCN2CCC(C)CC2)c1 | . | 7 | 8 | i | 3 | 99 | . | .
COc1ccc(S(=O)(=O)Nc2cccc(Cl)c2)cc1OC | 0 | 22 | 0 | i | 0 | 104 | 101 | 106
CCOc1cc(S(=O)(=O)N2CCCC2)c(C)cc1C | -1 | 17 | 39 | i | 2 | 99 | 104 | 104
CC(=O)C1CCC2C3CC(C)=C4CC(O)CCC4(C)C3CCC12C (stereo unspecified) | . | . | . | . | -1 | . | . | .
CCOC(=O)N1CCN(CC(=O)Nc2sc(CC)cc2C(=O)c2ccc(OC)cc2)CC1 | -1 | 15 | 14 | i | -5 | 58* | 106 | 101
Cc1cc(C)n2nc(-c3cccc(Br)c3)cc2n1 | . | 24 | 49 | i | 5 | 101 | 103 | 94
COc1ncnc2c1ncn2CCCNCc1ccc2c(c1)OCO2 | . | . | . | . | 2 | . | . | .
CC1CCN(CCC(=O)Nc2ccc3c(c2)OCCO3)CC1 | 0 | 7 | 13 | i | . | 63* | 117 | 110
O=C(CN1CCN(c2ccccn2)CC1)Nc1ccc(OC(F)(F)F)cc1 | . | 10 | 20 | i | 2 | 109 | 94 | 111
CCn1c(C)nnc1SCC(=O)Nc1ccc(C(C)=O)cc1 | . | 15 | 24 | i | 0 | 59* | 91 | 98
Cc1ccc2cc(NC(=O)Cc3ccccc3)ccc2n1 | 1 | -12 | 14 | i | 3 | 63* | 104 | 104
C[C@@H]1CN([C@@H](C)CO)C(=O)c2cc(Br)cnc2O[C@H]1CN(C)C(=O)c1ccncc1 | . | . | . | . | 2 | . | . | .
O=C(CCNC(=O)c1ccc(Br)cc1)OCc1ccccc1Cl | . | . | 17 | i | 4 | 63* | 115 | 115
CN(C)CCN(C(=O)c1ccc2ccccc2c1)c1nc2c(F)cc(F)cc2s1 | . | 18 | 7 | i | 4 | 86 | . | .
CCn1c(SCC(=O)N2CCN(S(=O)(=O)c3ccccc3)CC2)nnc1-c1cccs1 | 0 | 12 | 6 | i | 4 | 63* | 101 | 92
CCOc1ccc(Nc2cc(C)c3ccccc3n2)cc1 | . | 34 | 27 | i | -3 | 100 | . | .
C[C@@H]1CN([C@H](C)CO)C(=O)CCCn2nncc2CO[C@@H]1CN(C)S(=O)(=O)c1cccs1 | . | . | . | . | 0 | . | . | .
C[C@H](O)[C@@H]1C(=O)N2CCc3c([nH]c4ccccc34)[C@@H]2C[C@@H]1N(C)Cc1ccc(Cl)cc1 | . | . | . | . | 1 | . | . | .
COC(=O)[C@H](Cc1ccccc1)NC(=O)[C@@H](N)CC(=O)OCc1ccccc1 | . | . | 10 | . | -4 | 65* | 94 | 101
CC1=C(C(=O)OCc2ccccc2)C(c2ccc(C)cc2)NC(=O)N1 (stereo unspecified) | . | . | . | . | 1 | . | . | .
SMILES | PERK inh | NALP1 yeast inh | NALP3 yeast inh | Rce1 inhib | V-ATPase pHluor | Yeast superoxide | CR mimetic CP | DHE fluor count
c1ccc(-n2ncc3c(NCc4ccco4)ncnc32)cc1 | 0 | 2 | 31 | i | 0 | 87 | 90 | 90
C=CCn1c(SCC(=O)Nc2cc(NC(C)=O)ccc2OC)nnc1-c1cccnc1 | 0 | 12 | -7 | i | 3 | 105 | 94 | 94
Cc1cccc(C)c1OCC(=O)NCc1ccccc1 | . | 22 | 22 | i | -2 | 46* | 110 | 111
Cc1cccc(NC(=O)c2nc[nH]c2C(=O)N[C@@H](CC(C)C)C(=O)OCc2ccccc2)c1 | . | . | 6 | i | 3 | 63* | 91 | 94
Cc1ccc(S(=O)(=O)N(C)c2ccc(N)cc2)cc1 | 0 | 13 | 2 | i | -3 | 92 | 107 | 104
NC1=NN=C(N2N=C(c3ccccc3)CC2(O)C(F)(F)F)n2ncnc2C1 (stereo unspecified) | 0 | 0 | 4 | . | -6 | 98 | . | .
CCc1c(C)nc2cc(-c3ccccc3)[nH]n2c1=O | . | -14 | 13 | i | -1 | 94 | 103 | 98
CC(=O)Nc1ccc(NC(=O)CN2CCN(c3ccccn3)CC2)cc1 | . | 31 | 6 | i | -2 | 53* | 101 | 94
CN1CCN(C2=Cc3cc(Cl)ccc3Sc3cc(F)ccc32)CC1 | -1 | 19 | 24 | i | -1 | 60* | 94 | 93
NS(=O)(=O)c1ccc(S(=O)(=O)c2ccccc2)nc1 | . | . | 17 | i | 1 | 64* | 83 | 90
Cc1ccc(CNC(=O)Cc2ccc(-n3c(=O)[nH]c4ccsc4c3=O)cc2)cc1 | 1 | 32 | 5 | i | 0 | 56* | 108 | 100
Cc1ccc(CCNc2ncnc(Cl)c2N)cc1 | . | . | . | . | 3 | . | . | .
COC(=O)CN(c1ccccc1)S(=O)(=O)c1ccccc1 | 0 | -7 | -16 | i | 1 | 91 | 100 | 91
CC1(C)Cc2ccccc2C2=NNC(=O)C2=N1 | 1 | -12 | 14 | i | 0 | 56* | 89 | 87
CC1=C(C(=O)N(C)C)CC(CC(=O)NC2CCCC2)C(=O)N1CCC1=CCCCC1 (stereo unspecified) | . | . | . | . | -1 | . | . | .
CCC1Nc2ncnc(N3CCCCC3)c2N(Cc2ccc(Br)cc2)C1=O (stereo unspecified) | . | . | 22 | i | 0 | 95 | . | .
CCc1ccc2oc(C(=O)N3CCN(c4ccccc4OC)CC3)cc(=O)c2c1 | . | 4 | 16 | i | -1 | 62* | 106 | 95
O=C(C[C@@H]1C[C@H]2c3cc(NC(=O)c4cccnc4)ccc3O[C@H]2[C@H](CO)O1)NCc1ccc(Oc2ccccc2)cc1 | . | . | . | . | -2 | . | . | .
